Compound activity: PubChem BioAssay, National Center for Advancing Translational Sciences (NCATS)
Lamin A splicing – qHTS Assay for Modulators of Lamin A Splicing; actives 0.01% (n = 200,000); Potency, µM (highest dose often 46.1 µM), without a hit: top-dose ratio change, negative = inhibition, actives largely listed as inhibitors; HeLa LMNA splicing GFP/RFP minigene ratio, 48 h; active means well fitted inhibition curve with a large enough effect in the signal ratio, with a control signal flat, not every such curve was filed as active; inconclusive means small, poorly fitted or top-dose-only effect, or effect the other way, or a change in a side signal; the % refers to the signal ratio; further: potency means the concentration at half of the fitted maximal effect; on the % scale 0 is the no-effect control and ±100 the full control effect
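Read-out is the ratio of GFP to DsRed2 object intensity, acquired by 488 nm laser-scanning cytometry on HeLa lamin A-EGFP minigene reporter cells. Compound incubation 48 hrs at 37 °C in Opti-MEM with 2% FBS; DMSO 0.5% final.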
ALDH1A1 inh – qHTS Assay for Inhibitors of Aldehyde Dehydrogenase 1 (ALDH1A1); AID 1030, 2008; Potency, µM (series often up to 75.3 µM), without a hit: top-dose activity, negative = inhibition, actives largely listed as inhibitors; Aldehyde dehydrogenase 1A1 (Homo sapiens), P00352; actives 7.3% (n = 220,000); Purified ALDH1A1, NADH fluorescence, propionaldehyde substrate; active means well fitted inhibition curve with a large enough effect, not every such curve was filed as active; inconclusive means small, poorly fitted or top-dose-only effect, or another doubt; inactive means no such curve, though single readings can be large or run the other way;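 further: potency means the concentration at half of the fitted maximal effect; plate controls were no enzyme wells and a reference inhibitor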
G9a inh – qHTS Assay for Inhibitors of Histone Lysine Methyltransferase G9a | Histone-lysine N-methyltransferase EHMT2 (Homo sapiens), Q96KQ7 | G9a H3K9 monomethylation, AlphaScreen, 2 h | Potency, µM (highest dose often 102 µM), without a hit: at the top dose activity, negative = inhibition, usual class: inhibitors | AID 504332, 2011 | actives 8.8% (n = 350,000); further: potency means the concentration at half of the fitted maximal effect; on the % scale 0 is the no-effect control and ±100 the full control effect; nearly all actives have a fitted effect of over 75% in size
Target sequence (Q96KQ7 913-1193 limits assumed): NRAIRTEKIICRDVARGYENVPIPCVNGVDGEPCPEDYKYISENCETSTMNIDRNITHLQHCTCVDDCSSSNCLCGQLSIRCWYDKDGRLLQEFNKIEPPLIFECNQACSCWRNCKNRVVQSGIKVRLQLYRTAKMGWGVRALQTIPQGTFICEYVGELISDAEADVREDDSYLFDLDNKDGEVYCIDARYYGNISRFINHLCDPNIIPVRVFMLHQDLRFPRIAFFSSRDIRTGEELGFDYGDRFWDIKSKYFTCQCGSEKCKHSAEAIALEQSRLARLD
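Enzyme 20 nM + cpd, 15 min RT; add b-H3K9 pep 500 nM / SAM 20 uM; 2 h RT; anti-H3K9me1 Ab 0.5 ug/mL + SA donor / anti-rabbit acceptor beads 20 ug/mL each, 10 min; AlphaScreen read.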
miR-21 act – qHTS Assay for Modulators of miRNAs and/orActivators of miR-21; HeLa miR-21 FLuc reporter, luciferase, 48 h; 340,000 tested, under 10 active; Potency, µM (doses to about 38.3 µM), for inactives: at the top dose activity change, positive = activation, actives largely listed as activators;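 further: % of control where 0% means no effect; miR-21 action dims this reporter so a rising signal means less miR-21 action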
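Using DMEM plus 10% FBS, HeLa miR-21-FLuc cells are incubated with test compounds (final up to about 40uM) for 48 hours; firefly luciferase signal is then imaged following reagent-mediated lysis.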
Sfp inh – qHTS Assay for Inhibitors of Bacillus subtilis Sfp phosphopantetheinyl transferase (PPTase); 4'-phosphopantetheinyl transferase ffp (Bacillus subtilis), Q9F4F7; Biochemical Sfp PPTase activity, qHTS; Potency, µM, without a hit: largest response in the series, negative = inhibition, hits mostly inhibitors; actives 3.5% (n = 310,000);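 further: the enzyme is Sfp with the accession as filed and its product quenches rhodamine fluorescence; potency means the concentration at half of the fitted maximal effect; 0% = enzyme reaction without inhibitor and -100% = no enzyme wells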
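Fluorescence-quenching assay: 15 nM Sfp-PPTase preincubated 15 min at room temperature with compound, then 5 uM rhodamine-CoA and 12.5 uM BHQ-2-labelled YbbR peptide added. Fluorescence (ex 525/em 598 nm) read at start and after 30 min; difference gives rate.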
JMJD2E inh – qHTS Assay for Inhibitors of Human Jumonji Domain Containing 2E (JMJD2E). JMJD2E catalytic domain, FDH-coupled NADH fluorescence (FDH is formaldehyde dehydrogenase). Lysine-specific demethylase 4E (Homo sapiens), B2RXH2. actives 1.6% (n = 230,000). Potency, µM (doses to about 57.1 µM), for inactives: top-dose activity change, negative = inhibition, usual class: inhibitors; active means well fitted inhibition curve with a large enough effect, not every such curve was filed as active; inconclusive means small, poorly fitted or top-dose-only effect, or another doubt; inactive means no such curve, though single readings can be large or run the other way;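 further: potency means the concentration at half of the fitted maximal effect; 0% = wells with enzyme and -100% = buffer wells without enzyme; nearly all actives have a fitted effect of over 50% in size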
Target sequence (B2RXH2 1-337 limits assumed): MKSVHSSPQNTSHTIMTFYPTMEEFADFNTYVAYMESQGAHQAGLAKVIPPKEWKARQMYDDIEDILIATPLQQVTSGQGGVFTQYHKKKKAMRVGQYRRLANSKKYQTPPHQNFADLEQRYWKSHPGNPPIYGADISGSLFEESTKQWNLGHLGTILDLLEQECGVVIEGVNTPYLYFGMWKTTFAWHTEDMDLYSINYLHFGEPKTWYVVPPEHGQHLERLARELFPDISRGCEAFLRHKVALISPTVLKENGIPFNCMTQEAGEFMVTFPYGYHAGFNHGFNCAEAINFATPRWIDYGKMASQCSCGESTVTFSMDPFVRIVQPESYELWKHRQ
Starred values were filed as active, the others as inactive; u = inconclusive; x = not tested or not shown; [ ] = remark or other dose. Rows were chosen to be rich in hits. Some 13% of all compounds tested hit in one or more screens of this group. Unless noted, the call rests on the fitted dose curve; in most records, active means well fitted curve in the direction sought with a large enough effect; inconclusive means small, poorly fitted or top-dose-only effect, or another doubt; inactive means no such curve, though single readings can be large; an effect the other way counts as inactive or inconclusive.

SMILES	Lamin A splicing	ALDH1A1 inh	G9a inh	miR-21 act	Sfp inh	JMJD2E inh
COc1cccc(C(=O)Nc2ccc(C3CC3(Cl)Cl)cc2)c1 (stereo unspecified)	u	11µM*	-1%	-26%	2%	-9%
Nc1nc(C2C(=O)CCCC2=O)cs1	3%	-15%	-2%[12.7 µM]	-1%	56µM*	u
O=C(NNC(=O)c1ccccc1O)c1cccc(Br)c1	x	x	x	-19%	32%	x
COc1ccc(OC)c(NCc2cccn2-c2nnc(N3CCCCC3)s2)c1	u	x	8.9µM*	-6%	x	x
COc1ccc(CN2CCN(Cc3cccc(Oc4ccccc4)c3)CC2)c(OC)c1OC	x	x	45µM*	-6%	u	x
CCOC(=O)c1cnc2nc(N3CCOCC3)nn2c1N	-3%[46 µM]	-5%	1%	2%	8%	u
COc1ccc(CCNC[C@@H](O)c2ccc(O)cc2)cc1OC	u	u	-36%[2.33 µM]	x	u	5%
Cc1cc2c(c(=O)o1)C1(C(=O)N(CC(=O)O)c3ccccc31)C(C#N)=C(N)O2 (stereo unspecified)	20%[0.0737 µM]	1%	4%[0.501 µM]	0%	-7%	u
CCN(CC)C(=O)Cn1c(=O)n(-c2ccc(OC)cc2OC)c(=O)c2c(C)c(C(=O)N(CC)CC)sc21	6%[46 µM]	x	15%[59 µM]	-2%	x	x
COc1ccc(CN2CC(=O)N(c3ccccc3C)C2=S)cc1OC	x	11%	-5%	-6%	-3%	0%
CCOC(=O)c1ccc(NC(=O)NNS(=O)(=O)c2cc(OC)ccc2OC)cc1	x	x	71µM*	-3%	12%	x
Cc1cc(C(=O)N2CCN(c3cc(Cl)ccc3C)CC2)c2c(C)nn(-c3ccccc3)c2n1	-28%[46 µM]	x	0%[59 µM]	6%	x	x
CC(=O)OCCn1c2nc(=O)[nH]c(=O)c-2nc2cc(C)c(C)cc21	u	1%	-23%	3%	7%	2.8µM*
O=C(Cn1cnc([N+](=O)[O-])n1)NCc1ccccc1	9%	0%	x	-1%	0%	-1%
N#Cc1c2n(c3c(=S)nc[nH]c13)CCCCC2	13%	19µM*	x	7%	-52%	-22%
COc1ccc(-n2cc(-c3ccccc3)c3c(NCCCN4CCOCC4)ncnc32)cc1	-16%[46 µM]	u	50µM*	12%	-28%	-26%
COc1cc(OC)cc(C(=O)NCc2ccc3c(c2)cc(C)n3C)c1	x	u	40µM*	-4%	1%	12%
CC1(c2cccc(Br)c2)NC(=O)NC1=O (stereo unspecified)	x	x	11%	1%	16%	x
COC(=O)c1sc2nc(SCc3ccccc3C)n(N)c(=O)c2c1C	u	u	11%	-2%	5%	u
Cc1cc(C(=O)CSc2nnc(N)s2)c(C)n1-c1c(C)n(C)n(-c2ccccc2)c1=O	10%	1%	50µM*	2%	-9%	4%
CC(=O)n1cc([C@H]2C=C(C(=O)N3CCN(Cc4ccccc4)CC3)O[C@@H](OCCCCO)C2)c2ccccc21	x	28µM*	u	-1%	-8%	u
COc1cccc(N2CC(NC(=O)COc3ccc4ccccc4c3)CC2=O)c1 (stereo unspecified)	7%[46 µM]	x	-1%[59 µM]	0%	x	x
O=C(COc1ccc(S(=O)(=O)N2CCc3ccccc32)cc1Cl)NCc1ccccn1	0%	14µM*	14µM*	0%	-25%	-25%
COc1ccc(/C=N/S(=O)(=O)CCc2ccccc2)c(OC)c1	u	0%	2%[59 µM]	3%	7%	-11%
Oc1ccc(-c2nc3ccccc3nc2-c2ccccc2)cc1	x	x	15%	15%	9%	x
SMILES	Lamin A splicing	ALDH1A1 inh	G9a inh	miR-21 act	Sfp inh	JMJD2E inh
CC(C)(C)c1ccc(C(=O)N2CCC(C(=O)NCCC3=CCCCC3)CC2)cc1	25%	10µM*	-10%	-9%	-4%	-9%
Cc1cc(C)c2sc(N(CCCN(C)C)C(=O)c3ccc(S(=O)(=O)N4CCCc5ccccc54)cc3)nc2c1	x	x	45µM*	x	x	x
COc1cc(-c2nc3cnccn3c2Nc2ccc(C(C)C)cc2)ccc1O	u	6%	-5%[59 µM]	5%	11%	u
O=C1C=CC(=O)N1N(c1ccccc1)c1ccccc1	-18%	3.5µM*	1.8µM*	-5%	32µM*	-12%
COC(=O)CCC(=O)NC(=S)Nc1ccc(S(=O)(=O)Nc2cc(OC)nc(OC)n2)cc1	-3%	-18%	50µM*	-11%	-3%	-27%
CC1CCN(CCCNC(=O)c2ccc3c(Cl)c4c(nc3c2)CCCC4)CC1	x	x	x	-1%	-3%	-6%
COc1cccc(C(=O)NCC(C)(C)SCc2ccc(F)cc2)c1	x	x	3%	-5%	1%	x
NC1CCN(c2c(F)cc3c(=O)c(C(=O)O)cn(C4CC4)c3c2Cl)C1 (stereo unspecified)	x	19%	71µM*	-6%	18%	-1%
Cc1cccc(Cn2ncc(Cl)c(Cl)c2=O)c1	u	u	x	u	4%	1%
COc1ccc(OC)c(C(=O)NC(CC(N)=O)c2ccc(NCc3ccccn3)c([N+](=O)[O-])c2)c1 (stereo unspecified)	x	x	-2%	-7%	11%	x
COc1ccc(CCNC(=O)CCc2cn(Cc3ccc(C)cc3)c3ccccc23)c(OC)c1OC	x	x	u	6%	x	x
Cc1cc(C(F)F)n2ncc(C(=O)NC3CCCCCC3)c2n1	14%	13µM*	7%[12.7 µM]	-22%	7%	-43%
Cc1ccccc1/C=N\NC(=O)c1csnn1	-4%	-2%	u	-17%	14µM*	3%
Cc1cc(C(=O)CSc2nnc(N)s2)c(C)n1CCc1ccc(Cl)cc1	u	-7%	-1%[59 µM]	9%	-9%	6%
Cc1cc(=O)cc2oc3cc(N)c(-c4c(C)cc(O)cc4O)c(C)c3nc1-2	x	-5%	x	x	50µM*	8.9µM*
CCCCC(=O)OCc1nc(N)nc(Nc2ccccc2C)n1	-19%	1%	18%[59 µM]	-25%	0%	-9%
O=c1c2ccccc2cnn1Cc1n[nH]c(=S)n1-c1ccc(F)cc1	u	-4%	7.9µM*	0%	-16%	-6%
CN(C)c1ccc(NC(=S)c2ccc3ccccc3n2)cc1	x	x	2µM*	-19%	7.1µM*	x
CCc1ccc2[nH]c(=O)c(CN(Cc3ccccc3)Cc3nnnn3Cc3ccco3)cc2c1	u	13µM*	10µM*	-5%	18µM*	u
CCN(C)Cc1c(C(=O)N2CCc3ccccc3C2)nc2ccc(Cl)cn12	x	-15%	u	-1%	9%	-4%
COc1ccc(-c2ccc(=O)n(CC(=O)NCC3COCCO3)n2)cc1 (stereo unspecified)	x	x	5%	x	x	x
O=c1cc(O)c2sc(Nc3ccc(F)c(Cl)c3)nc2[nH]1	u	7.9µM*	28µM*	-5%	-100%	u
CCN1CCc2c(OCC(=O)N3CCC(C)CC3)cccc2C1=O	x	4%	-24%	-1%	15%	3%
